Experimental data as given in PubChem BioAssay AID1159580 (chemical genetic matrix, 2015).
“And” between values parts separate entries of the source, which are not always exact repeats. Equal entries are not always repeated. About 2,000 (36%) of roughly 5,500 compounds were called active. Another 18% or so got no clear call; they are omitted. Rule as the data show it: active = normalized growth mostly below about 0.91 (no sharp cut-off); inconclusive = no clear call, values can overlap the other calls; inactive = mostly above about 0.92. The list shows a part of the results.

Assay: chemical genetic growth profiling, strain panel (AID 1159580);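 also: tested at 20 µM; growth read once vehicle control cultures reached saturation at 30 °C; 1 = growth at the plate median or of vehicle wells; lower values mean less growth of the strain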
Settings: S. cerevisiae deletion strains, growth OD

Measured: normalized growth

CCCCC1C(=O)N(c2ccccc2)N(c2ccccc2)C1=O
inactive: locus YAL013W, strain DEP1, active compounds read low 0.971 and 0.998 | locus YAL021C, strain ccr4, active compounds read low 0.999 | locus YAL026C, strain drs2, active compounds read low 0.982 | locus YAL030W, strain snc1, active compounds read low 0.987 | locus YAL040C, strain CLN3, active compounds read low 0.963 | locus YBL061C, strain skt5, active compounds read low 0.997 | locus YBR009C, strain hhf1, active compounds read low 1.01 | locus YBR021W, strain FUR4, active compounds read low 1.01 | locus YBR023C, strain chs3, active compounds read low 0.998 | locus YBR171W, strain sec66, active compounds read low 0.977 | locus YBR229C, strain ROT2, active compounds read low 0.983 | locus YBR231C, strain swc5, active compounds read low 1 | locus YBR279W, strain paf1, active compounds read low 1.02 | locus YCL011C, strain gbp2, active compounds read low 1 | locus YCL016C, strain dcc1, active compounds read low 1 | locus YCL029C, strain bik1, active compounds read low 1.01 | locus YCL061C, strain MRC1 (second series), active compounds read low 0.998 | locus YCL061C, strain MRC1, active compounds read low 0.983 | locus YCL069W, strain vba3, active compounds read low 0.999 | locus YCR088W, strain abp1, active compounds read low 0.985 | locus YDL005C, strain med2, active compounds read low 1 | locus YDL035C, strain GPR1, active compounds read low 0.989 | locus YDL040C, strain nat1, active compounds read low 0.99 | locus YDL074C, strain BRE1, active compounds read low 1.02 | locus YDL101C, strain DUN1, active compounds read low 1.01 | locus YDL134C, strain PPH21, active compounds read low 0.986 | locus YDL185W, strain tfp1, active compounds read low 0.994 | locus YDL192W, strain arf1, active compounds read low 0.988 | locus YDR001C, strain nth1, active compounds read low 0.984 | locus YDR069C, strain doa4, active compounds read low 0.982 | locus YDR101C, strain arx1, active compounds read low 1.01 | locus YDR137W, strain rgp1, active compounds read low 0.915 | locus YDR150W, strain NUM1, active compounds read low 0.99 and 0.997 | locus YDR159W, strain sac3, active compounds read low 0.972 | locus YDR162C, strain NBP2, active compounds read low 0.976 | locus YDR195W, strain ref2 0.992 | locus YDR297W, strain sur2, active compounds read low 0.989 | locus YDR318W, strain mcm21, active compounds read low 1.01 | locus YDR334W, strain swr1, active compounds read low 0.994 | locus YDR335W, strain msn5, active compounds read low 0.997 | locus YDR363W, strain ESC2, active compounds read low 1.03 | locus YDR388W, active compounds read low 1 | locus YDR392W, strain spt3, active compounds read low 0.969 | locus YDR502C, strain sam2, active compounds read low 0.986 | locus YEL003W, strain gim4, active compounds read low 1 | locus YEL037C, strain rad23, active compounds read low 0.991 | locus YEL061C, strain CIN8 (second series), active compounds read low 0.983 | locus YEL061C, strain CIN8, active compounds read low 0.981 | locus YER002W, strain NOP16, active compounds read low 0.974 | locus YER015W, strain faa2, active compounds read low 0.998 | locus YER016W, strain bim1, active compounds read low 0.99 | locus YER110C, active compounds read low 0.993 | locus YER111C, strain swi4, active compounds read low 0.979 | locus YER155C, strain BEM2 (second series), active compounds read low 1.03 | locus YER155C, strain BEM2, active compounds read low 1.01 | locus YER167W, strain BCK2, active compounds read low 0.987 | locus YFR010W, strain ubp6, active compounds read low 0.991 | locus YGL078C, strain dbp3, active compounds read low 1.01 | locus YGL086W, strain mad1, active compounds read low 0.963 | locus YGL167C, strain pmr1, active compounds read low 0.977 | locus YGL173C, strain kem1, active compounds read low 0.983 | locus YGL227W, strain vid30, active compounds read low 1 | locus YGL240W, strain doc1, active compounds read low 1.01 | locus YGL248W, strain PDE1, active compounds read low 0.991 | locus YGL253W, strain hxk2, active compounds read low 0.994 | locus YGR078C, strain PAC10, active compounds read low 1.02 and 0.981 | locus YGR135W, strain pre9, active compounds read low 0.994 | locus YGR229C, strain SMI1, active compounds read low 0.983 and 1 | locus YGR252W, strain gcn5, active compounds read low 0.922 | locus YHR013C, strain ard1, active compounds read low 0.992 | locus YHR027C, strain rpn1, active compounds read low 0.99 | locus YHR030C, strain SLT2, active compounds read low 0.992 and 0.937 | locus YHR079C, strain IRE1 (second series), active compounds read low 1 | locus YHR079C, strain IRE1, active compounds read low 0.917 | locus YHR094C, strain hxt1, active compounds read low 0.991 | locus YHR129C, strain ARP1, active compounds read low 0.994 | locus YHR142W, strain chs7, active compounds read low 1.03 | locus YHR200W, strain rpn10, active compounds read low 1 | locus YIL066C, strain RNR3, active compounds read low 0.991 | locus YIL073C, strain SPO22, active compounds read low 1.01 | locus YIL125W, strain kgd1, active compounds read low 0.98 | locus YIR030C, strain dcg1, active compounds read low 0.993 | locus YJL092W, strain hpr5, active compounds read low 0.985 | locus YJL095W, strain BCK1 (second series), active compounds read low 0.996 | locus YJL095W, strain BCK1, active compounds read low 1.03 and 0.938 | locus YJL115W, strain asf1, active compounds read low 0.99 | locus YJL129C, strain trk1, active compounds read low 0.999 | locus YJL134W, strain LCB3, active compounds read low 0.977 | locus YJL154C, strain vps35, active compounds read low 0.991 | locus YJL164C, strain tpk1, active compounds read low 1.01 | locus YJL166W, strain qcr8, active compounds read low 1.01 | locus YJL168C, strain set2, active compounds read low 0.988 | locus YJL187C, strain SWE1 (second series), active compounds read low 1.01 | locus YJL187C, strain SWE1, active compounds read low 0.988 | locus YJR043C, strain POL32, active compounds read low 1.04 | locus YJR066W, strain TOR1, active compounds read low 0.915
